Reference: PubChem BioAssay (Tox21)
Records with an inconclusive call do not appear. The source made the active and inactive calls. Unless noted, calls follow the shape of the dose curve; as a rule, active = well fitted curve in the direction sought with a large enough effect in the repeat runs; inconclusive = weak or mixed curves; inactive = no such curve, though single readings can be large; an effect the other way counts as inactive or inconclusive.

Experiments:
[1] = qHTS assay for small molecules that induce genotoxicity in human embryonic kidney cells expressing luciferase-tagged ATAD5 (AID 651632); also: % is scaled to controls: 0 for no effect and ±100 for the full control effect; nearly all actives have a fitted effect of over 15% in size
Procedure, shortened: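 Concentration-response screen for ATAD5 upregulation in HEK293T luciferase reporter cells; 16 hr treatment at 37C, then luminescence after 30 min with Amplite at room temperature.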

[2] = qHTS assay for small molecule agonists of the p53 signaling pathway - cell viability (AID 651633; calls by dose curve; also: nearly all actives have a fitted effect of over 30% in size; also: potency is read from the fitted curve at half-maximal effect)
Procedure, shortened: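 p53RE-bla cells, seeded at 4,000 per well and rested 5 h at 37 C/5% CO2, received compounds in DMSO for 16 h at 37 C. CellTiter-Glo was then added, and luminescence was read after 30 min at room temperature to gauge cytotoxicity.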

[3] = qHTS assay for small molecules that induce genotoxicity in human embryonic kidney cells expressing luciferase-tagged ATAD5 - cell viability (AID 651634; calls by dose curve; also: nearly all actives have a fitted effect of over 25% in size; also: potency is read from the fitted curve at half-maximal effect)
Procedure, shortened: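 15.5 hr compound or vehicle exposure of HEK293T cells expressing luciferase-tagged ATAD5 at 37C; live-cell protease activity is read by fluorescence after 30 min of CellTiter-Fluor.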

[4] = qHTS assay for small molecule disruptors of the mitochondrial membrane potential - cell viability (AID 720634; calls by dose curve; also: nearly all actives have a fitted effect of over 20% in size; also: potency is read from the fitted curve at half-maximal effect)
Procedure, shortened: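 In this qHTS format, HepG2 cells plated overnight were pinned with compound, incubated 1 hr, and assayed for ATP luminescence with CellTiter-Glo after m-MPI dye addition.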

[5] = qHTS assay for small molecule disruptors of the mitochondrial membrane potential (AID 720635); also: potency is read from the fitted curve at half-maximal effect
Procedure, shortened: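 HepG2 cells (2,000/well) attached overnight at 37C, then took compound for 1 hr at 37C, 5% CO2. Mito-MPS dye was added for 30 min; fluorescence was read at 490/535 nm (monomers) and 540/590 nm (aggregates).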

[6] = qHTS assay to test for compound auto fluorescence at 590 nm (red) in HepG2 cells (AID 720674); also: % is scaled to controls: 0 for no effect and ±100 for the full control effect
Procedure, shortened: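 Intrinsic compound fluorescence in the red window (Ex/Em 540/590 nm) is measured in attached HepG2 cells exposed for 1 hr, DMSO vehicle as baseline, benchmarked to Rose Bengal sodium.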

[7] = qHTS assay to test for compound auto fluorescence at 535 nm (green) in HepG2 cells (AID 720675); also: % is scaled to controls: 0 for no effect and ±100 for the full control effect
[8] = qHTS assay to test for compound auto fluorescence at 460 nm (blue) in HEK293 cells (AID 720678); also: % is scaled to controls: 0 for no effect and ±100 for the full control effect
Procedure, shortened: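 Measured: blue fluorescence (Ex 405/Em 460 nm) of compound-treated HEK293 cells, incubated overnight at 37C with 5% CO2 and scaled to triamterene equivalents.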

[9] = qHTS assay to test for compound auto fluorescence at 535 nm (green) in HEK293 cells (AID 720680); also: % is scaled to controls: 0 for no effect and ±100 for the full control effect
[10] = qHTS assay to test for compound auto fluorescence at 460 nm (blue) in HEK293 cell free culture (AID 720681); also: % is scaled to controls: 0 for no effect and ±100 for the full control effect
Procedure, shortened: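 Test compounds were pinned into cell-free culture medium (DMEM with 10% FBS) and fluorescence was read directly at Ex/Em 405/460 nm. Signals were expressed as fluorescence equivalents of triamterene, with DMSO vehicle as control.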

[11] = qHTS assay to test for compound auto fluorescence at 535 nm (green) in HEK293 cell free culture (AID 720682); also: % is scaled to controls: 0 for no effect and ±100 for the full control effect
Procedure, shortened: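 Green-channel intensity (Ex/Em 485/535 nm) was recorded from compound-treated wells containing only DMEM with 10% FBS. Fluorescein provided the equivalency standard.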

[12] = qHTS assay to test for compound auto fluorescence at 590 nm (red) in HEK293 cell free culture (AID 720683); also: % is scaled to controls: 0 for no effect and ±100 for the full control effect
Procedure, shortened: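 Tox21 10K library compounds were pinned into cell-free DMEM with 10% FBS and fluorescence was read at excitation 540 nm. Activity is expressed as Rose Bengal sodium equivalency.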

[13] = qHTS assay to test for compound auto fluorescence at 590 nm (red) in HepG2 cell free culture (AID 720684); also: % is scaled to controls: 0 for no effect and ±100 for the full control effect
Procedure, shortened: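 Ex 540 / Em 590 nm read of compound in cell-free MEM (10% FBS). Rose Bengal sodium reference.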

[14] = qHTS assay to test for compound auto fluorescence at 460 nm (blue) in HepG2 cell free culture (AID 720685); also: % is scaled to controls: 0 for no effect and ±100 for the full control effect
Procedure, shortened: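 Cell-free plates of MEM plus 10% FBS received 23 nL compound or DMSO vehicle; blue-channel (405/460 nm) intensity scored against triamterene as reference fluorophore.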

[15] = qHTS assay to test for compound auto fluorescence at 535 nm (green) in HepG2 cell free culture (AID 720686); also: % is scaled to controls: 0 for no effect and ±100 for the full control effect
[16] = qHTS assay to test for compound auto fluorescence at 460 nm (blue) in HepG2 cells (AID 720687); also: % is scaled to controls: 0 for no effect and ±100 for the full control effect
Procedure, shortened: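 Cells (2,000/well in MEM with 10% FBS) attached overnight at 37 C, then were exposed to compound or DMSO for 1 hr at 37 C, 5% CO2. Fluorescence read at Ex/Em 405/460 nm, expressed as triamterene-equivalent signal.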

[17] = qHTS assay to test for compound auto fluorescence at 590 nm (red) in HEK293 cells (AID 720679); also: % is scaled to controls: 0 for no effect and ±100 for the full control effect
Procedure, shortened: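 Using HEK293 cells at 2,000 per well, the screen added 23 nL of each compound after cell attachment and incubated overnight (37C, 5% CO2). The plate reader then captured red-label fluorescence, Ex/Em 540/590nm.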

[18] = target: Glucocorticoid receptor (Homo sapiens) (UniProt P04150); assay: qHTS assay to identify small molecule agonists of the glucocorticoid receptor (GR) signaling pathway (AID 720691; active = well fitted activation curve with a large enough effect in the signal ratio in the repeat runs, not every such curve was filed as active; the % refers to the signal ratio; also: % is scaled to controls: 0 for no effect and ±100 for the full control effect); conditions: GR-bla HeLa, beta-lactamase reporter ratio, 18 h; activation: at 62.4 µM (top of the series)
Procedure, shortened: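 Measures GR pathway activation through a GRE-beta-lactamase reporter stably integrated in HeLa cells, with 18 h compound treatment at 37 C and fluorescence detection using a FRET substrate.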

[19] = target: Glucocorticoid receptor (Homo sapiens) (UniProt P04150); assay: qHTS assay to identify small molecule antagonists of the glucocorticoid receptor (GR) signaling pathway (AID 720692; active = well fitted inhibition curve with a large enough effect in the signal ratio in the repeat runs, not every such curve was filed as active; the % refers to the signal ratio; also: % is scaled to controls: 0 for no effect and ±100 for the full control effect)
Procedure, shortened: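 Tox21 10K library screened in concentration-response for blockade of dexamethasone (5 nM final)-induced GRE-bla reporter activity in HeLa cells; 18 h treatment, fluorescence read.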

[20] = qHTS assay for small molecule agonists of the p53 signaling pathway (AID 651631; calls by dose curve; also: % is scaled to controls: 0 for no effect and ±100 for the full control effect; nearly all actives have a fitted effect of over 15% in size)
Procedure, shortened: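 We treat p53RE-bla HCT-116 cells with compounds for 16 h at 37 °C, add LiveBLAzer B/G FRET substrate for 2 h at room temperature, and measure fluorescence intensity.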

Glucocorticoid receptor (Homo sapiens), sequence (P04150 whole entry, looked up): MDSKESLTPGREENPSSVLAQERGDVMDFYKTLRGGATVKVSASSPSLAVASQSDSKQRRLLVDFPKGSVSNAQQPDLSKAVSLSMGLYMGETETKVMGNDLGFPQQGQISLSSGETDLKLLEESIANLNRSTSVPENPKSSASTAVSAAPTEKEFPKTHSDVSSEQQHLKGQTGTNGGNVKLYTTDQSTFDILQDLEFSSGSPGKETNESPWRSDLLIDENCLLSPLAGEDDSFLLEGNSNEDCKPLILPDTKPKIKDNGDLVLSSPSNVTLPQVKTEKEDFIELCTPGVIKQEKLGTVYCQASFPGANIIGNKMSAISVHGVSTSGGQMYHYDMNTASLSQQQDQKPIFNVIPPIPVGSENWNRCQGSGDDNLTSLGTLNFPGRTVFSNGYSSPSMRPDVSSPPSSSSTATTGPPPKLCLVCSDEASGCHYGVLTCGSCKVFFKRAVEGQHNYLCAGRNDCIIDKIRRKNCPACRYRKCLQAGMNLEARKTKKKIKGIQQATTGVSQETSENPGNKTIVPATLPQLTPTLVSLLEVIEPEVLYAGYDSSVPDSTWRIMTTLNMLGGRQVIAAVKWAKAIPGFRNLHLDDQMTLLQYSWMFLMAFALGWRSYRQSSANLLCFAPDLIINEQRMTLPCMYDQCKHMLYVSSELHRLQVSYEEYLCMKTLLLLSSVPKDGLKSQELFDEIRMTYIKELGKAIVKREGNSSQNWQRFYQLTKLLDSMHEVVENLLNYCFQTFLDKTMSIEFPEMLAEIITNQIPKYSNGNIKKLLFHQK

CC(C)N(C(=O)SC/C(Cl)=C/Cl)C(C)C
inactive: Potency [1] | outcome [6] | Potency [7] | Potency [8] | outcome [9] | Potency [10] | outcome [11] | outcome [12] | outcome [13] | Potency [14] | Potency [15] | Potency [16]
active: Potency [2] 21.8 µM | Potency [3] 48.9 µM | Potency [4] 54.8 µM | Potency [5] 48.9 µM

Cc1ccn2nc(S(=O)(=O)Nc3c(F)cccc3F)nc2n1
inactive: Potency [1] | Potency [2] | Potency [3] | Potency [4] | outcome [6] | Potency [7] | Potency [8] | outcome [17] | outcome [9] | Potency [10] | outcome [11] | outcome [13] | Potency [14] | Potency [15] | Potency [16]

CC(=O)[O][Sn]([c]1ccccc1)([c]1ccccc1)[c]1ccccc1
active: Potency [2] 3.44 µM | Potency [3] 0.122 µM | Potency [4] 15.4 µM | Potency [5] 0.077 µM
inactive: Potency [1] | outcome [6] | Potency [7] | Potency [8] | outcome [17] | outcome [9] | Potency [10] | outcome [11] | outcome [13] | Potency [14] | Potency [16]

O=C(O)CCCCCCNC1c2ccccc2CCc2ccccc21
inactive: Potency [1] | Potency [2] | Potency [3] | Potency [4] | outcome [6] | Potency [7] | Potency [8] | outcome [17] | outcome [9] | Potency [10] | outcome [11] | outcome [12] | outcome [13] | Potency [14] | Potency [15] | Potency [16] | Potency [18] | Potency [19]

COc1c2c(cc3c1OCO3)CCN(C)C2
inactive: Potency [1] | Potency [2] | Potency [3] | Potency [4] | fluorescence, relative to Rose Bengal [6] 0.142% [at 18.6 µM] | fluorescence, % of fluorescein control [7] -0.0459% [at 18.6 µM] | fluorescence, % of triamterene [8] 0.0083% [at 18.6 µM] | fluorescence, % of fluorescent control [17] -0.0835% [at 18.6 µM] | fluorescence, % of fluorescein [9] -0.0183% [at 18.6 µM] | fluorescence, % of fluorescent control [10] 0.395% [at 18.6 µM] | activity change [11] -0.0284% [at 18.6 µM] | fluorescence, % of fluorescent control [12] 0.174% [at 18.6 µM] | fluorescence, % of Rose Bengal [13] -0.194% [at 18.6 µM] | fluorescence, % of fluorescent control [14] -0.0127% [at 18.6 µM] | fluorescence, % of fluorescein control [15] -0.0107% [at 18.6 µM] | fluorescence, % of fluorescent control [16] -0.0807% [at 18.6 µM] | Potency [18] | Potency [19]

[O-][Cl+3]([O-])([O-])O
inactive: Potency [1] | Potency [2] | Potency [3] | Potency [4] | outcome [6] | Potency [7] | Potency [8] | outcome [17] | outcome [9] | Potency [10] | outcome [11] | outcome [12] | outcome [13] | Potency [14] | Potency [15] | Potency [16]

CN
inactive: Potency [20] | Potency [3] | Potency [4] | outcome [6] | Potency [7] | Potency [8] | outcome [17] | Potency [10] | outcome [11] | outcome [12] | outcome [13] | Potency [14] | Potency [15] | Potency [16] | Potency [18] | Potency [19]

C=C(C)C(=O)[O][Sn]([CH2]CCC)([CH2]CCC)[CH2]CCC
inactive: Potency [1] | outcome [6] | Potency [7] | Potency [8] | outcome [17] | outcome [9] | Potency [10] | outcome [13] | Potency [14] | Potency [15] | Potency [16]
active: Potency [2] 0.611 µM | Potency [3] 0.611 µM | Potency [4] 3.86 µM | Potency [5] 0.0611 µM

COC(=O)c1cc(Oc2ccc(Cl)cc2Cl)ccc1[N+](=O)[O-]
inactive: Potency [1] | Potency [2] | Potency [3] | outcome [6] | Potency [7] | Potency [8] | outcome [17] | outcome [9] | Potency [10] | outcome [11] | outcome [13] | Potency [14] | Potency [15] | Potency [16] | Potency [18] | Potency [19]

CCCCC(CC)COC(=O)c1ccccc1C(=O)OCC(CC)CCCC (stereo not given)
inactive: Potency [1] | Potency [2] | Potency [3] | Potency [4] | outcome [6] | Potency [7] | Potency [8] | outcome [17] | Potency [10] | outcome [12] | outcome [13] | Potency [14] | Potency [15] | Potency [16] | Potency [18]

COP(=S)(OC)Oc1ccc([N+](=O)[O-])c(C)c1
inactive: Potency [1] | Potency [2] | Potency [3] | Potency [7] | Potency [8] | outcome [17] | outcome [9] | Potency [10] | outcome [11] | outcome [12] | outcome [13] | Potency [14] | Potency [15] | Potency [16] | Potency [18]

CCCCN(CCCC)C(=S)[S-].CCCCN(CCCC)C(=S)[S-].[Ni+2]
inactive: Potency [1] | Potency [2] | Potency [3] | Potency [4] | outcome [6] | Potency [7] | Potency [8] | outcome [9] | Potency [10] | outcome [11] | outcome [12] | outcome [13] | Potency [14] | Potency [16] | Potency [18] | Potency [19]

CN1CCc2cc(Cl)c(O)cc2[C@H]2c3ccccc3CC[C@@H]21
inactive: Potency [1] | Potency [2] | Potency [3] | Potency [4] | outcome [6] | Potency [7] | Potency [8] | outcome [17] | outcome [9] | Potency [10] | outcome [12] | outcome [13] | Potency [14] | Potency [15] | Potency [16] | Potency [18]

CCOC(=O)Cc1ccccc1
inactive: Potency [1] | Potency [2] | Potency [3] | Potency [4] | outcome [6] | Potency [7] | Potency [8] | outcome [17] | outcome [9] | Potency [10] | outcome [12] | outcome [13] | Potency [14] | Potency [15] | Potency [16] | Potency [18] | Potency [19]

CC(C)[C@@H](Nc1ccc(C(F)(F)F)cc1Cl)C(=O)OC(C#N)c1cccc(Oc2ccccc2)c1 (stereo not given in full)
inactive: Potency [1] | Potency [2] | Potency [3] | outcome [6] | Potency [7] | Potency [8] | outcome [17] | outcome [9] | Potency [10] | outcome [11] | outcome [13] | Potency [15] | Potency [16]
active: Potency [5] 26.3 µM

Cc1c([N+](=O)[O-])cc2c(c1[N+](=O)[O-])C(C)(C)CC2(C)C
inactive: Potency [1] | Potency [2] | Potency [3] | Potency [7] | Potency [8] | outcome [17] | outcome [9] | Potency [10] | outcome [11] | outcome [12] | outcome [13] | Potency [14] | Potency [15] | Potency [16] | Potency [18] | Potency [19]
active: Potency [5] 30.6 µM
